The source of these data is PubChem BioAssay.

Activity calls are given as the source filed them.

A short description of experiment [1]: binders of probe aFSTL3 on microarray, primary screen, stem cell growth factor project, biochemical, small-molecule microarray, fluorescence 635/667 (AID 1064).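 Also: measures binding of the biotinylated anti-FSTL3 antibody to printed compounds.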 As to conditions: higher = more signal.
A short description of experiment [2]: binders from COS7 lysate, DM2A8 probe, primary screen, torsin A project, cell lysate, small-molecule microarray, fluorescence 635/667 (AID 1065). The note with it: higher = more signal, COS7 lysate expressing mutant human TOR1A.
Experiment [3] is described as follows: binders of probe aFGF2 on microarray, primary screen, stem cell growth factor project, biochemical, small-molecule microarray, fluorescence 635/667 (AID 1067).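 Also: measures binding of biotinylated aFGF2 protein to printed compounds on slides; z-score merges feature fluorescence and signal-to-noise across triplicate slides.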 The note with it: higher = more signal.
The nature of experiment [4]: binders of probe aFGF10 on microarray, primary screen, stem cell growth factor project, biochemical, small-molecule microarray, fluorescence 635/667 (AID 1071).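 Also: score merges 667 nm spot intensity and signal to noise from triplicate slides.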 The note with it: higher = more signal.
Experiment [5] concerns the target Neurogenic locus notch homolog protein 2 (Homo sapiens) (UniProt Q04721). The experiment in a line: Notch2 binders on small-molecule microarrays, primary screen, biochemical, small-molecule microarray, 635 nm fluorescence, stem cell growth factors (AID 1073). As to conditions: Notch2 binding, higher = more signal.
For experiment [6], the target named is Pro-neuregulin-1, membrane-bound isoform (Homo sapiens) (UniProt Q02297). The experiment in a line: NRG1 binders on small-molecule microarrays, primary screen, psychiatric disease protein project, biochemical, small-molecule microarray, fluorescence 635/667 (AID 1075).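 Also: score combines 667 nm spot fluorescence with signal to noise.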 The note with it: NRG1 binding, 635 nm fluorescence, higher = more signal.
Experiment [7] concerns Neuregulin-1 EGF-like domain. Briefly: binders of neuregulin-1 EGF-like domain, primary screen, biochemical, small-molecule microarray, 635 nm fluorescence (AID 1081).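 Also: binding of the protein to compounds printed on small-molecule microarray slides.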 As to conditions: small-molecule microarray binding, higher = more signal.
The nature of experiment [8]: FRG1 promoter luciferase signal modulators, primary screen, FRG1 inhibition for FSHD, cell-based, C2C12 myotubes, firefly/Renilla luciferase, luminescence (AID 1084). As to conditions: higher = more signal, called active from +8 up or from −8 down.
The nature of experiment [9]: binders of probe aFST on microarray, primary screen, stem cell growth factor project, biochemical, small-molecule microarray, fluorescence 635/667 (AID 1086).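 Also: score merges 667 nm fluorescence with signal-to-noise of each printed compound spot.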 The note with it: higher = more signal.
A short description of experiment [10]: binders of probe aHhip on microarray, primary screen, stem cell growth factor project, biochemical, small-molecule microarray, fluorescence 635/667 (AID 1087).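 Also: score merges spot fluorescence at 667nm with spot signal to noise ratio.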 The note with it: higher = more signal.

Chain of Pro-neuregulin-1, membrane-bound isoform (Homo sapiens) (Q02297 whole entry, looked up, the tested form may be a part, canonical isoform): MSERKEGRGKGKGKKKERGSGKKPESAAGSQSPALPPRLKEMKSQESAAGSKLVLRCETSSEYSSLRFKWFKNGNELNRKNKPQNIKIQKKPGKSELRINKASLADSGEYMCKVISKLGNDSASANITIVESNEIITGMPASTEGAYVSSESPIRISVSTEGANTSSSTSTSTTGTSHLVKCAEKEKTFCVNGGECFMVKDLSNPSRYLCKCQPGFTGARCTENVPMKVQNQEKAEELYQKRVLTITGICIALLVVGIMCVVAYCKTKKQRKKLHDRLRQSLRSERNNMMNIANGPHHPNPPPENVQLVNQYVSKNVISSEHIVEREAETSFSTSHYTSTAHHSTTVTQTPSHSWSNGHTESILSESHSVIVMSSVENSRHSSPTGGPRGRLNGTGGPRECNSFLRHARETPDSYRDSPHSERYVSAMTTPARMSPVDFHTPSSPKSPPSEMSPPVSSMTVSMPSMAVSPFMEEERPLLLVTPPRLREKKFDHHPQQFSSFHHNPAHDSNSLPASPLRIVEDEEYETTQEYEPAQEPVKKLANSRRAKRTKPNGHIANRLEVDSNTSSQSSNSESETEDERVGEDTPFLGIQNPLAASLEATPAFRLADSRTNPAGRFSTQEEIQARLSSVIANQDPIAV
Chain of Neurogenic locus notch homolog protein 2 (Homo sapiens) (Q04721 whole entry, looked up, canonical isoform): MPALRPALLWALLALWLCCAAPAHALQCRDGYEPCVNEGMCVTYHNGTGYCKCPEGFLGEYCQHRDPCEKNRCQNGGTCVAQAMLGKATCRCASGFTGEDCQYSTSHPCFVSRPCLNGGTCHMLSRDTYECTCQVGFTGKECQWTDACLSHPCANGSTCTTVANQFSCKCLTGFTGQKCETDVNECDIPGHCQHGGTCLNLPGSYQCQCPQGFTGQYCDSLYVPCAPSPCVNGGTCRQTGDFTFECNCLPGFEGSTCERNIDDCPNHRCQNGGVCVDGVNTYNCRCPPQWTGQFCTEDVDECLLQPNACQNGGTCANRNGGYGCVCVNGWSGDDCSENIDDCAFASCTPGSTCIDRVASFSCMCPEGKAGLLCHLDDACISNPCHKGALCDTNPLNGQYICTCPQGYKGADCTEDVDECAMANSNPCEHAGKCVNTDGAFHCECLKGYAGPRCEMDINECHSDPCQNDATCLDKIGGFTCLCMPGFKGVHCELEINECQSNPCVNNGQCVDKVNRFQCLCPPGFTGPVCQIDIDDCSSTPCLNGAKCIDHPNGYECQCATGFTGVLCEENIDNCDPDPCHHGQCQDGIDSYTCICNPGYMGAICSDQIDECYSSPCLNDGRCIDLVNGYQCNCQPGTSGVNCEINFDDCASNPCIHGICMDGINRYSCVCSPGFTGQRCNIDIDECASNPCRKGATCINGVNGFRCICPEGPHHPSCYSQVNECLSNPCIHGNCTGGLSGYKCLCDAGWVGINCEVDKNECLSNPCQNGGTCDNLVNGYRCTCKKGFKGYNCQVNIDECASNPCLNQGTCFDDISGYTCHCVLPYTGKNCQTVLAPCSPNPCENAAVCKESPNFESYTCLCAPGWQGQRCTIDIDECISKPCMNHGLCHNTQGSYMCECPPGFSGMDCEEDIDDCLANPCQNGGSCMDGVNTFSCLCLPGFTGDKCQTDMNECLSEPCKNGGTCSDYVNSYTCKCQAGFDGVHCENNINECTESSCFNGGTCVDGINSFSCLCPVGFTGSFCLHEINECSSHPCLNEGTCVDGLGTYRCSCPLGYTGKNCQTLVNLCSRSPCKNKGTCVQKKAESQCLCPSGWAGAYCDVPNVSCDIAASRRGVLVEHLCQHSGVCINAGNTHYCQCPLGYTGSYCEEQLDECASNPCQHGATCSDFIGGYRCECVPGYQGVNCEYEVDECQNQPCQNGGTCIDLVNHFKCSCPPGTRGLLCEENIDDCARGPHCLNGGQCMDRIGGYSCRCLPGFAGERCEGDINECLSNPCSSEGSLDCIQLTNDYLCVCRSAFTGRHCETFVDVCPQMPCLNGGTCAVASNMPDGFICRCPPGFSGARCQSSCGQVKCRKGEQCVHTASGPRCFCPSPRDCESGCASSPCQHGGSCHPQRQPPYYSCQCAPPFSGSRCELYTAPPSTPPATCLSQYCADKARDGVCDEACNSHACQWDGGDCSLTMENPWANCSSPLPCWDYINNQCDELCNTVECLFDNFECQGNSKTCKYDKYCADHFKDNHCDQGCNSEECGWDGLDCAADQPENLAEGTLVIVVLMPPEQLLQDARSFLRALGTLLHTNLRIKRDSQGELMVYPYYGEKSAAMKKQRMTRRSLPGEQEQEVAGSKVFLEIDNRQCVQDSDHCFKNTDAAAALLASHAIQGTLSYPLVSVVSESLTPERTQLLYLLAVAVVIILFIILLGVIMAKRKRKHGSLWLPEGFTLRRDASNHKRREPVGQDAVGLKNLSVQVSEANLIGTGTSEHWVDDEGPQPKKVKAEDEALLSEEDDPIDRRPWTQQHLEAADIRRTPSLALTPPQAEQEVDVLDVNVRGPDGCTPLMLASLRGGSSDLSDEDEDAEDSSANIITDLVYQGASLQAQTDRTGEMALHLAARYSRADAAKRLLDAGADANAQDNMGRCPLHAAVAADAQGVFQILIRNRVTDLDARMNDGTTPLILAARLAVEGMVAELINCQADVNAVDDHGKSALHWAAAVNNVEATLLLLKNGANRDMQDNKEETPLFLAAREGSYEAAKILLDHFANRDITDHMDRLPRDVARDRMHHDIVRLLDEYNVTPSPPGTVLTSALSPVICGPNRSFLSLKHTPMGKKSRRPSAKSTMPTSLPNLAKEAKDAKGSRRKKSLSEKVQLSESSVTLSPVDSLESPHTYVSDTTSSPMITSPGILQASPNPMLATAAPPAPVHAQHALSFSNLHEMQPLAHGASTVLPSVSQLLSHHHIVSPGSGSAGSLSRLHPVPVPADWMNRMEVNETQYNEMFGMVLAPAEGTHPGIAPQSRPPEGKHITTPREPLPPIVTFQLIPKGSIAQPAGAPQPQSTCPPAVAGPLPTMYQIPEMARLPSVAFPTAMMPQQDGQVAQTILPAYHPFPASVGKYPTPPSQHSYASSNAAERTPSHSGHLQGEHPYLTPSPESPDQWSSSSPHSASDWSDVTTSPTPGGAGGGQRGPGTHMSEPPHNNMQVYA

As for `COC(=O)[C@@]1(Cc2ccccc2)[C@H]2c3cc(C(=O)N4CCCC4)n(C[C@H](O)CO)c3C[C@H]2CN1C(=O)c1ccccc1`, the composite z-score in [1] was 0.52; in experiment [2] it was -0.0861; in [3], -0.16; in experiment [4], 0.0518; in [5], 1.58; in [6] it was 1.99. Besides, the values for the composite z-score in experiment [7], in experiment [9] and in experiment [10] were 1.3, 0.348 and 0.0053, respectively. Besides, in experiment [8], the z-score was 0.593 (inactive).

Turning to `COc1ccccc1CN1C(=O)c2ccccc2[C@@H](C(=O)NC(C)C)[C@@H]1c1ccc(CO)cc1`, the composite z-score in experiment [1] is -0.0001; in [2] it was -0.487; in experiment [3] it was 0.0451; in experiment [4], 0.761; in [5] it was 1.53; in [6], 1.13. For the same compound, the composite z-score was found to be 1.31 in experiment [7], 0.676 in experiment [9] and 0.281 in experiment [10]. The z-score in experiment [8] is -1.41 (inactive).

On to `C=C(C(=O)CC[C@H](OC(=O)c1cccnc1)c1ccc(CO)o1)C(C)C`, for which the composite z-score was -0.201 in experiment [1]; 0.674 in [2]; -0.0415 in experiment [3]; 0.467 in experiment [4]; 0.355 in [5]; 0.904 in [6]. In addition, the composite z-score is 1.25 in experiment [7], 0.28 in experiment [9] and -0.121 in [10]. Besides, in experiment [8], the z-score was 0.0619 (inactive).

Turning to `COc1ccc(NN2C(C(O)c3ccco3)C=CC3C(=O)N(C4CCCCC4)C(=O)C32)cc1` (stereo not given), the composite z-score was -0.0934 in experiment [1]; 1.14 in experiment [2]; -0.051 in experiment [3]; 1.12 in experiment [4]; 1.36 in [5]; 0.95 in [6]. The composite z-score was 1.15 in experiment [7], 1.51 in experiment [9] and 0.0216 in experiment [10]. Further, in experiment [8], the z-score is 0.592 (inactive).

`CC=CC(O)C1C=CC2C(=O)N(c3ccccc3)C(=O)C2N1Nc1ccc([N+](=O)[O-])cc1` (stereo not given): the composite z-score in experiment [1] is -0.241; in experiment [2], 0.0149; in experiment [3], -0.0534; in [4], 0.407; in experiment [5], 0.998; in experiment [6] it was 1.69. The composite z-score in [7] was 0.981; in experiment [9], 0.126; in [10], -0.0003. For the same compound, the z-score in experiment [8] is 0.515 (inactive).

Turning to `COCCOC(=O)N1C(=O)[C@@]2(c3ccccc31)[C@H](C(=O)N1CCN(c3ncccn3)CC1)[C@H]1C(=O)O[C@H](c3ccccc3)[C@H](c3ccccc3)N1[C@@H]2c1ccc(OCCO)cc1`, the composite z-score worked out at 0.213 in experiment [1]; 0.295 in experiment [2]; 0.0043 in experiment [3]; 1.13 in experiment [4]; 1.29 in experiment [5]; 1.2 in experiment [6]. The composite z-score was found to be 1.28 in [7], 0.593 in experiment [9] and 0.388 in [10]. Besides, in experiment [8], the z-score is 0.795 (inactive).

Consider `CCOC(=O)C[C@H]1[C@H](OC(=O)c2ccccc2-c2ccccc2)[C@@H](NC(=O)c2ccc3ccccc3n2)c2cc(OCCCO)ccc2N1C(=O)c1ccc2ccccc2n1`, for which the composite z-score in experiment [1] is -0.348; in [2], 0.749; in [3], -0.074; in experiment [4], 0.304; in [5], 0.607; in experiment [6], 0.189. In addition, the values for the composite z-score in experiment [7], in [9] and in experiment [10] were 0.0721, 0.189 and -0.0994, respectively. The z-score in [8] was 0.075 (inactive).

Consider `[N-]=[N+]=NCc1ccccc1[C@H]1OC(c2ccc(OCCCO)cc2)=N[C@@]1(CCS(=O)(=O)c1ccccc1)C(N)=O`, for which the composite z-score was 0.573 in experiment [1]; 1.33 in experiment [2]; 0.145 in experiment [3]; 0.763 in [4]; 1.65 in experiment [5]; 2.03 in experiment [6]. Moreover, the composite z-score in [7] is 1.36; in [9] it was 0.805; in experiment [10], -0.0645. Moreover, in experiment [8], the z-score was 4.66 (inactive).

With `C[C@]1(C(=O)NCCN2CCOCC2)c2ccccc2C(=O)N(Cc2ccc(OC(F)(F)F)cc2)[C@H]1c1ccc(CO)cc1`, the composite z-score in experiment [1] was 0.0198; in [2] it was 0.317; in experiment [3] it was -0.146; in experiment [4] it was -0.735; in experiment [5], -0.375; in experiment [6] it was 2.05. The composite z-score in experiment [7] was 1.02; in [9] it was 0.045; in [10] it was -0.236. In experiment [8], the z-score was -2.39 (inactive).

`CN1C(=O)[C@@]2(CCS(=O)(=O)c3ccccc3)N=C(c3ccc(OCCCO)cc3)O[C@H]2c2ccccc21`: the composite z-score is 0.185 in experiment [1]; 0.394 in [2]; -0.102 in [3]; 0.832 in experiment [4]; 1.45 in [5]; 1.59 in experiment [6]. Also, the composite z-score is 1.34 in [7], 1.09 in [9] and -0.04 in experiment [10]. Further, the z-score in [8] is -3.84 (inactive).

Turning to `CCOC(=O)C[C@H]1[C@H](OC(=O)c2ccc(-c3ccccc3)cc2)[C@@H](NC(=O)c2ccc3ccccc3c2)c2cc(OCCCO)ccc2N1C(=O)c1ccc2ccccc2n1`, the composite z-score in experiment [1] is -0.0093; in [2], 0.0135; in experiment [3], -0.06; in experiment [4], 0.398; in experiment [5] it was 0.676; in experiment [6], 0.706. The results for the composite z-score in experiment [7], in experiment [9] and in [10] were 0.15, 0.426 and 0.154, respectively. For the same compound, in experiment [8], the z-score is 0.247 (inactive).

Consider `COC(=O)C(CC#Cc1ccc2c(c1)[C@]1(C(=O)N2)[C@H](C(=O)O)[C@H]2C(=O)O[C@H](c3ccccc3)[C@H](c3ccccc3)N2[C@@H]1c1ccccc1OCCO)C(=O)OC`, for which the composite z-score in [1] amounted to 0.232; in [2], 0.63; in experiment [3], 0.0762; in [4], 1.12; in experiment [5], 0.866; in experiment [6], 1.27. For the same compound, the composite z-score was determined as 1.21 in experiment [7], 0.451 in [9] and 0.275 in experiment [10]. In addition, the z-score in experiment [8] was 0.483 (inactive).

In the case of `CCOC(=O)C[C@H]1[C@H](OC(=O)c2ccc(-c3ccccc3)cc2)[C@@H](NC(=O)c2ccc3ccccc3n2)c2cc(OCCCO)ccc2N1C(=O)c1ccccc1`, the composite z-score was -0.497 in experiment [1]; 0.482 in experiment [2]; -0.0996 in [3]; 0.618 in experiment [4]; 1.01 in experiment [5]; 0.464 in experiment [6]. Also, the composite z-score was determined as 0.857 in experiment [7], 0.579 in experiment [9] and 0.113 in experiment [10]. Also, the z-score in experiment [8] is -0.561 (inactive).

As for `C=CCOC(=O)[C@H]1[C@@H]2C(=O)O[C@@H](c3ccccc3)[C@@H](c3ccccc3)N2[C@@H](c2ccc(OCCOC(=O)[C@H]3C[C@H]4C(=O)N[C@@H](CCCC[N+](C)(C)C)C(=O)N4[C@H]3c3cccc(OCCO)c3)cc2)[C@]12C(=O)Nc1ccc(I)cc12`, the composite z-score was -0.345 in [1]; 0.46 in experiment [2]; -0.0937 in [3]; 0.723 in experiment [4]; 0.312 in experiment [5]; 0.288 in experiment [6]. In addition, the composite z-score is 0.755 in experiment [7], -0.278 in experiment [9] and -0.126 in experiment [10]. In addition, the z-score in experiment [8] is 0.707 (inactive).

With `NC(N)=NCc1cn(CCc2c[nH]c3ccccc23)nn1`, the composite z-score was -0.711 in experiment [1]; 0.348 in experiment [2]; -0.121 in experiment [3]; 0.536 in experiment [4]; 0.348 in experiment [5]; 0.499 in experiment [6]. Besides, the values for the composite z-score in experiment [7], in [9] and in experiment [10] were 0.992, 0.225 and 0.132, respectively. The z-score in [8] is 0.512 (inactive).

Turning to `COC(=O)C1(Cc2ccccc2)C=C2C(=C(c3ccccc3)C(=O)C2C)CN1` (stereo not given), the composite z-score in experiment [1] amounted to 2.22; in experiment [2] it was 0.0069; in [3], 0.731; in experiment [4] it was 1.21; in experiment [5] it was 1.19; in experiment [6], 1.45. Further, the composite z-score in experiment [7] stood at 1.01; in experiment [9] it was 1.87; in experiment [10], 2.63. Further, the z-score in experiment [8] is 0.943 (inactive).
